Assay [1] is described as follows: NCI Yeast Anticancer Drug Screen. Data for the rad50 strain (AID 155).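 Note: 0% = growth of vehicle-only cultures of the same strain.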 To be noted: S. cerevisiae rad50 strain growth inhibition; at 50.0 µM; stronger effect = higher value. The method, boiled down:
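DNA repair mutant yeast, compound exposure, growth read-out; inhibition is taken relative to vehicle.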

A short description of assay [2]: NCI Yeast Anticancer Drug Screen. Data for the mec2-1 strain (AID 157). To be noted: S. cerevisiae mec2-1 strain, at 50.0 µM, stronger effect = higher value. In a few lines:
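mec2-1 yeast strain, carrying an alteration in DNA damage repair or cell cycle control, was exposed to compounds; growth inhibition was measured relative to vehicle-treated controls.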

A short description of assay [3]: NCI Yeast Anticancer Drug Screen. Data for the sgs1 mgt1 strain (AID 161).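 Note: 0% = growth of cultures given vehicle only.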 The conditions noted are these: S. cerevisiae sgs1 mgt1 strain, at 50.0 µM, stronger effect = higher value. The method, boiled down: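 Growth of a repair-deficient yeast mutant was monitored after compound treatment and expressed as inhibition relative to vehicle-treated cultures.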
The nature of assay [4]: NCI Yeast Anticancer Drug Screen. Data for the cln2 rad14 strain (AID 165).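 Note: 0% = growth equal to vehicle treated cultures.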 To be noted: S. cerevisiae cln2 rad14 strain, at 50.0 µM, stronger effect = higher value. The method, boiled down: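 Yeast carrying cln2 and rad14 alterations (cell cycle control and DNA damage repair) were exposed to compounds. Growth inhibition was measured against vehicle-treated controls.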
A short description of assay [5]: NCI Yeast Anticancer Drug Screen. Data for the bub3 strain (AID 167). To be noted: S. cerevisiae bub3 mutant strain, at 50.0 µM, stronger effect = higher value. In a few lines: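 In this screen, a yeast mutant lacking normal mitotic checkpoint function is challenged with compound. Relative growth versus vehicle gives the inhibition value.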
Assay [6] can be described thus: NCI Yeast Anticancer Drug Screen. Data for the mlh1 rad18 strain (AID 175). To be noted: S. cerevisiae mlh1 rad18 strain growth inhibition; at 50.0 µM; stronger effect = higher value. In a few lines:
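Growth inhibition of the yeast strain was measured after compound exposure and expressed relative to vehicle-treated controls. The strain carries defined defects in DNA damage repair.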

The panel holds about 79,000 compounds, 15% with a hit somewhere; the sample as a whole holds those more often. Values without a mark were called inactive. The source made the active and inactive calls. Cut-off read from the data, not from the text of the source: active = growth inhibition above about 70%; inactive = the rest.

With `Cc1ccc(-c2nnc(C)o2)cc1`, the growth inhibition in assay [1] was 5.55%; in assay [2] it was -6.65%; in assay [3], -7.85%; in assay [4] it was -35.6%; in assay [5], 13.3%; in assay [6], 6.2%.

Take `CCOC(=O)C1C(C)NC(C)C(C(=O)OCC)C1C` (stereo unspecified): the growth inhibition in assay [1] was 15.9%; in assay [2], 1.05%; in assay [3], 3.4%; in assay [4] it was -44.5%; in assay [5], 5.3%; in assay [6], 26.1%.

`C=CCC(C)C(=O)NNC(=O)C(C)CC=C` (stereo unspecified): the growth inhibition in assay [1] is -11.8%; in assay [2], -9.15%; in assay [3], -1.85%; in assay [4] it was -13.3%; in assay [5], -12.2%; in assay [6], 11.8%.

Consider `CCCC(=O)n1[nH]c(=O)n(-c2ccc(Cl)cc2)c1=O`, for which the growth inhibition in assay [1] is 5.15%; in assay [2], -12.3%; in assay [3], 19.8%; in assay [4], 3.25%; in assay [5] it was -2.1%; in assay [6] it was -10.3%.

For `CN(C)Cc1cc(O)c(O)c(CN(C)C)c1`, the growth inhibition is -16.6% in assay [1]; -19.9% in assay [2]; -8.45% in assay [3]; 5.4% in assay [4]; -40.2% in assay [5]; 13.1% in assay [6].

For the molecule `CC1=NC(=Cc2ccccc2O)C(=O)N1n1c(-c2ccccc2)nc2ccccc2c1=O`, the growth inhibition is 22.4% in assay [1]; 17.7% in assay [2]; 51.5% in assay [3]; 16.6% in assay [4]; 42.5% in assay [5]; 44.5% in assay [6].

For `CC(C)c1ccc2c(c1)CCC1C(C)(C)[C@@H](O)CC[C@]21C` (stereo partly specified), the growth inhibition in assay [1] was -15.3%; in assay [2], -40.1%; in assay [3] it was -23.2%; in assay [4], 19.4%; in assay [5], -32.6%; in assay [6], -22.3%.

With `CCC(O)C(C)C(O)CC` (stereo unspecified), the growth inhibition in assay [1] was 7.9%; in assay [2] it was 14.7%; in assay [3], 2.6%; in assay [4], 13.3%; in assay [5] it was 13.2%; in assay [6] it was 17.5%.

With `Cc1cc2ccccc2n1C`, the growth inhibition in assay [1] is 4.05%; in assay [2], 5.45%; in assay [3], 39.5%; in assay [4], 10.1%; in assay [5] it was 31.9%; in assay [6], 18.2%.

Consider `CC(CC(=O)O)(CC(=O)O)c1ccccc1`, for which the growth inhibition in assay [1] is 19.6%; in assay [2], -35.5%; in assay [3], -11.2%; in assay [4], -7.3%; in assay [5], -7.05%; in assay [6], -35.1%.

In the case of `CCOc1cc(/C=C2\N=C(c3ccccc3)OC2=O)ccc1O`, the growth inhibition in assay [1] was 5%; in assay [2], 1.2%; in assay [3], 2.6%; in assay [4] it was -50.8%; in assay [5], -12.8%; in assay [6], -2.75%.

`O=[S@]1Nc2cc(N=Nc3ccccc3)ccc2S1`: the growth inhibition is -3.45% in assay [1]; 16.1% in assay [2]; 0.15% in assay [3]; -10.5% in assay [4]; -5.05% in assay [5]; -12.1% in assay [6].

For the molecule `NC(=S)NN/C=C(\C=Nc1ccccc1)[N+](=O)[O-]`, the growth inhibition is 8.15% in assay [1]; -3.3% in assay [2]; 4.15% in assay [3]; 0.4% in assay [4]; 0.15% in assay [5]; 1% in assay [6].

In the case of `S=c1c2ccccc2c(=S)n2n1CC=CC2`, the growth inhibition in assay [1] was 7.6%; in assay [2], 6.95%; in assay [3], 2.3%; in assay [4], 0%; in assay [5], 16.8%; in assay [6] it was 15.7%.

On to `CCCCCN(C=O)c1ccccc1`, for which the growth inhibition in assay [1] was -4.25%; in assay [2], -13.7%; in assay [3], -19.9%; in assay [4], -13.6%; in assay [5] it was -7.4%; in assay [6], -2.5%.

With `O=C(CCN1CCOCC1)c1csc2ccccc12`, the growth inhibition is 27.6% in assay [1]; 36.9% in assay [2]; 12.9% in assay [3]; 14.9% in assay [4]; -5.35% in assay [5]; 17.8% in assay [6].

In the case of `CCC(=O)Oc1ccc(CCC(C)=O)cc1OC`, the growth inhibition in assay [1] was 4.15%; in assay [2], -7.55%; in assay [3], -16.8%; in assay [4], -26.6%; in assay [5], -2.3%; in assay [6], 25.8%.

For `COc1ccc(NC(=O)NCc2cccc(Cl)c2)cc1`, the growth inhibition was 2.6% in assay [1]; 35.4% in assay [2]; 32% in assay [3]; -8.4% in assay [4]; -9.15% in assay [5]; 44.1% in assay [6].

As to `O=C(Nc1ncc([N+](=O)[O-])s1)c1cc(Cl)cc(Cl)c1`, the growth inhibition in assay [1] is 60.5%; in assay [2] it was 61%; in assay [3], 77.9% (active); in assay [4], 53%; in assay [5], 57.5%; in assay [6] it was 74.3% (active).

Regarding `CC(C#N)(Nc1ccccc1)c1ccccc1` (stereo unspecified), the growth inhibition in assay [1] was 0.6%; in assay [2], 6.75%; in assay [3], 6.9%; in assay [4], -32.6%; in assay [5], -10.7%; in assay [6] it was -6.4%.

Consider `Cc1nc2ccccc2c(=O)n1NC(=O)c1ccccn1`, for which the growth inhibition in assay [1] was -6.6%; in assay [2], -10%; in assay [3], -11.6%; in assay [4], -1.05%; in assay [5], -5.55%; in assay [6], -8.25%.

The values are drawn from PubChem BioAssay (NCI).
